# Hits are enriched below; roughly 2.9% of the tested compounds scored in any of these assays.
# PLC-gamma1 inh – blocks human PLC-gamma1 enzyme activity; AID 720700; P19174; 0.84% of 370,000 active; purified PLC-gamma1, fluorogenic substrate, fluorescence; inhibition, % at 12.2 µM; in the data active = inhibition above about 9.5%
# KLK7 zymogen act – activates the human kallikrein-7 zymogen | activation, % at 7 µM | P49862 | purified proKLK7, EDANS-DABCYL substrate fluorescence; 100% is mature enzyme control, 0% vehicle | 0.9% of 370,000 active;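 active = activation above the mean of all tested compounds plus 3 SD, computed per campaign excluding outliers beyond control limits, cut at about 13% in these data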
# PLCb3 inh – inhibitors of human phospholipase C beta3. Purified PLC-beta3, fluorogenic substrate, fluorescence. inhibition, % at 12.2 µM. 0.18% of 370,000 active. AID 720704; in the data active = inhibition above about 11%;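 note: 0% = median of compound wells on plate and 100% = full blocker control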
# ADAM10 inh – ADAM10 inhibition, QFRET primary screen; O14672; recombinant ADAM10, EDANS/DABCYL FRET peptide cleavage, 3 h; inhibition, % at 7 µM; 0.62% of 370,000 active; AID 720582;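 active = inhibition above a per-campaign cutoff equal to the mean of compounds falling between control-based bounds plus 3 SD, cut at about 20% in these data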;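 note: 0% = DMSO wells while the 100% control is not disclosed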
# ADAM17 inh – inhibitors of human ADAM17; 0.83% of 370,000 active; inhibition, % at 6.95 µM; recombinant ADAM17, EDANS/DABCYL FRET peptide cleavage;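 active = inhibition above the mean of compounds lying between control limits plus 3 SD, set per campaign, cut at about 8.5% in these data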;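 note: 0% = DMSO-only wells as the low control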
# proKLK7 act conf – proKLK7 activation, confirmation; purified proKLK7, EDANS-DABCYL substrate fluorescence; scaled: vehicle 0, mature enzyme 100; activation, % at 7 µM; shares compounds with KLK7 zymogen act; 68% of 3,200 active;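 active = activation, as change over the incubation, above the mean of all tested compounds plus 3 SD, cut at about 13% in these data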
# EDANS-DABCYL int – fluorescence interference counter-screen for KLK7 activators; 80% of 3,200 active; shares compounds with KLK7 zymogen act; EDANS-DABCYL substrate fluorescence interference, no enzyme, 4 h; solvent 0%, active enzyme control 100%; AID 686952; activation, % at 7 µM;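 active = activation above the all-compound mean plus 3 SD, ignoring values outside control-based bounds, cut at about 4.8% in these data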;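 note: value is the 4 h activation minus the activation read at time zero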
# EDANS interf – counter-screen for kallikrein-7 activators: EDANS-DABCYL interference, dose response. shares compounds with KLK7 zymogen act. EDANS-DABCYL peptide fluorescence interference, no enzyme. EC50, µM. 20% of 250 active;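 active = compounds that raise the fluorescence signal in this interference counterscreen, with EC50 at or below 10 µM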;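 note: intact quenched peptide substrate alone read at 355 nm excitation and 520 nm emission; signal is fluorescence gain from T0 to T4 after four hours at room temperature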
# Starred values were filed as active, the others as inactive; i = inactive; x = no result given.
SMILES,PLC-gamma1 inh,KLK7 zymogen act,PLCb3 inh,ADAM10 inh,ADAM17 inh,proKLK7 act conf,EDANS-DABCYL int,others
COc1ccc(CNCc2c(O)c(Cl)cc3c(C)c(C)c(=O)oc23)c(OC)c1,i,32*,i,i,i,74*,78*,
Cc1ncc(C[n+]2csc(CCOC(=O)C34CC5CC(CC(C5)C3)C4)c2C)c(N)n1,0,0,-4,0,-3,x,x,
O=C(Nc1ccncc1)c1cccc(S(=O)(=O)N2CCOCC2)c1,1,0,-5,-8,1,x,x,
COC(=O)C/C=C/[C@@H](C)[C@H](NC(=O)OCC(Cl)(Cl)Cl)c1ccc(-c2ccccc2)cc1,-1,0,-2,7,3,x,x,
CCc1ccc(S(=O)(=O)/N=C2\C=C(NS(=O)(=O)c3ccccc3)C(=O)c3ccccc32)cc1,0,0,-10,0,-4,x,x,
CCOC(=O)Nc1ccc2c(COC(=O)CNS(=O)(=O)c3cccc(Br)c3)cc(=O)oc2c1,-243,15*,-252,i,-438,30*,34*,
CC(C)C[C@H]1CNC(=S)N1CC1CCCN1C[C@H](CC(C)C)N1C[C@H](CC(C)C)N(CCc2ccccc2)C1=S (stereo partly drawn),2,0,4,-6,-5,x,x,
CN(C(=O)C1CCCO1)c1nnc(-c2cnccn2)s1 (stereo not drawn),-44,54*,-49,-15,-10,39*,81*,
O=C(c1ccc(C(F)(F)F)cc1)C1CCCN(C(=O)CN2C(=O)CSC2=O)C1 (stereo not drawn),1,-1,-6,-3,-2,x,x,
O=C(CN1C(=O)CCSc2ccccc21)Nc1ccc(Cl)c(Cl)c1,1,0,1,2,5,x,x,
NCCNC(=O)c1c(NC(=O)c2ccccc2)sc2c1CCCC2,-87,19*,-108,-5,-5,-3,-4,
N=c1c(C(=O)NCc2ccc(F)cc2)cc2c(=O)n3ccccc3nc2n1CC1CCCO1 (stereo not drawn),-371,21*,-479,i,i,-59,-54,
N#Cc1nc(-c2cccs2)oc1N1CCOCC1,i,15*,i,i,i,40*,49*,
CCCCCC(=O)Nc1ccc(S(=O)(=O)Nc2cc(OC)nc(OC)n2)cc1,1,0,-11,1,-2,x,x,
CN(C)Cc1c(O)ccc2c(-c3ccccc3)cc(=O)oc12,i,13*,i,-126,-48,26*,25*,
O=C(NCc1ccccn1)c1cc(-c2ccc(-c3ccccc3)cc2)nc2ccccc12,-389,-49,i,i,-289,x,x,
COc1ccc2c(CN3CCCCC3)cc(=O)oc2c1,-108,23*,-159,i,-189,3,1,
O=C(Nc1ccc2c(c1)C(=O)NC2=O)c1ccc(S(=O)(=O)N2CCCC2)cc1,-29,86*,-35,-66,-11,90*,40*,EDANS interf=8.5*
Cn1c(=O)c2nc(NCc3ccccc3)cnc2n(C)c1=O,-421,15*,i,-470,-136,30*,40*,
COCCNC(=O)C[C@H]1CC[C@H]2[C@@H](COc3ccc(NS(=O)(=O)c4ccc(Cl)cc4)cc3C(=O)N2C)O1,8,0,8,3,-1,x,x,
CC(C)CCN(C)C1CCN(C(=O)Nc2ccc3c(c2)OCO3)CC1,-2,0,1,-9,2,x,x,
CCOn1c(-n2nc(C)cc2C)nc2ccccc2c1=O,1,1,5,6,-1,x,x,
N#Cc1c(NC(=O)COC(=O)c2nccnc2N)sc2c1CCCC2,-57,17*,-57,-153,-50,16*,13*,EDANS interf=>70
O=C1C(N2CCOCC2)=Cc2cccc3cccc1c23,-111,-1,-160,-46,-14,x,x,
Cc1cnc(-c2nnc(N(C)C(=O)C3CCCO3)s2)cn1 (stereo not drawn),-77,74*,-97,-57,-19,114*,108*,
COc1ccc(-c2noc(C3CCCN(C(=O)Nc4cc(C)cc(C)c4)C3)n2)cc1 (stereo not drawn),4,1,4,10,6,x,x,
CCC1(c2ccccc2)NC(=O)N(CC(=O)NC2(C#N)CCCCC2)C1=O (stereo not drawn),2,0,-3,-3,2,x,x,
COC(=O)C1CN(Cc2ccc(F)cc2)CCS(=O)(=O)N1Cc1ccc(C)cc1 (stereo not drawn),-1,0,3,9,1,x,x,
O=C(NNS(=O)(=O)c1ccccc1[N+](=O)[O-])c1cc2ccccc2cc1O,-44,14*,-63,-24,-2,22*,20*,
